Results filed as inconclusive are left out. Calls of active or inactive are those of the source. Unless noted, the call rests on the fitted dose curve.

Assay [1] addresses Lysosomal acid glucosylceramidase (Homo sapiens) (UniProt P04062). The assay can be described thus: Glucocerebrosidase-p2 (AID 348; in the data active means potency below about 10 µM; further: potency means the concentration at half of the fitted maximal effect). The note with it: purified GBA, blue fluorogenic substrate, 40 min. The method, boiled down:
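Normal human glucocerebrosidase (0.2 nM) with blue fluorogenic substrate (80 uM final) in citrate/phosphate pH 5.9 with 10mM sodium taurocholate, 0.01% tween-20; 40 min RT, NaOH/glycine stop; fluorescence Ex 365/Em 440; AC50 from a titration from 0.6 nM upwards.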

A short description of assay [2]: NFAT Signaling Pathway (AID 444; active means well fitted curve in either direction with a large enough effect, not every such curve was filed as active;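 further: carbachol stimulus at about its EC50 of 1 µM final; on the % scale 0 is the no-effect control and ±100 the full control effect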). The note with it: Jurkat NFAT-bla M1, carbachol, beta-lactamase ratio, 5 h; at 7.69 µM (top of the series) unless noted. The gist of the method: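 Jurkat cells with NFAT-driven β-lactamase reporter and co-expressed M1 receptor, stimulated with carbachol (final 1 uM, ~EC50), compound titration, 5 h at 37 °C. CCF4 loaded 1 h at RT; 460/530 nm ratio gave %activity and AC50.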

The target in assay [3] is Glucocorticoid receptor (Homo sapiens) (UniProt P04150). The assay can be described thus: GR-GFP Redistribution (AID 450;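 active means compounds whose dose series gives a full or clear partial fitted curve of increased nuclear translocation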; further: potency means the concentration at half of the fitted maximal effect). To be noted: U2OS GR-GFP nuclear translocation, laser cytometry, 2 h.
Sequence of Glucocorticoid receptor (Homo sapiens) (P04150 whole entry, looked up, the tested form may be a part): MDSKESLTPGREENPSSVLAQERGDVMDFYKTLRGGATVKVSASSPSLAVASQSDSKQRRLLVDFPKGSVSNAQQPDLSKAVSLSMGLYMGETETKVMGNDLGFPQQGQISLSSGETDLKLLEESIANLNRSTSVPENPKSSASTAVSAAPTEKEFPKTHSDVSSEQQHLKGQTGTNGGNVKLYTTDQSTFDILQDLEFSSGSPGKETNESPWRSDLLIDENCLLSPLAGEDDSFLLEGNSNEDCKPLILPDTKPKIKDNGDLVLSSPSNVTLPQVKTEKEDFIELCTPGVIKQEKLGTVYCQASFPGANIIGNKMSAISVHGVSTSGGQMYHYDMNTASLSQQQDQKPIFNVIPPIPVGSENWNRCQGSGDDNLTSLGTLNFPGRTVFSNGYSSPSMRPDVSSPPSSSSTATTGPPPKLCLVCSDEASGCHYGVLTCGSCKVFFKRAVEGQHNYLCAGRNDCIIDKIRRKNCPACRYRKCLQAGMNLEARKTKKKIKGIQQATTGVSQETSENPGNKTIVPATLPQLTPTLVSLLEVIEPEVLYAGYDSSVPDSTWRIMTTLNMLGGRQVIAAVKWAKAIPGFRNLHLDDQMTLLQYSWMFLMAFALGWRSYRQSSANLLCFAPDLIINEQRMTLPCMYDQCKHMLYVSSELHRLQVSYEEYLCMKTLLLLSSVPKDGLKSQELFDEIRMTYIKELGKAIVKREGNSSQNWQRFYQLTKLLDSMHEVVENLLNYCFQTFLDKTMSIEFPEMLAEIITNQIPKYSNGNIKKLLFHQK
The target is the same in assay [4]. The assay can be described thus: GR-EFC Redistribution (AID 451). Further: potency means the concentration at half of the fitted maximal effect. To be noted: CHO-K1 GR-EFC translocation, beta-gal luminescence, 2 h. The method, boiled down: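 CHO-K1 cells expressing nuclear EA and GR-ED fragments of b-gal; compounds titrated up to 46 uM final, 2 h at 37 C. GR nuclear translocation read as complemented b-gal luminescence after 1 h RT detection.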

Assay [5] deals with Mitogen-activated protein kinase 10 (Mus musculus) (UniProt Q61831). The assay can be described thus: JNK3 AlphaScreen Assay (AID 530; active means well fitted curve in either direction with a large enough effect, not every such curve was filed as active;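 further: kinase came from lysate of stimulated human HepG2 cells; signal reports phosphorylation of biotinylated GST-cJun 1-79 at Ser73 with 10 µM ATP; on the % scale 0 is the no-effect control and ±100 the full control effect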). To be noted: JNK3 lysate, c-Jun phosphorylation; series mostly up to 57.1 µM. The method, boiled down:
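Activity was read by AlphaScreen after JNK3-containing HepG2 lysate (cytokine pre-activated) phosphorylated biotinylated GST-cJun with 10 uM ATP at room temperature. Phospho-Ser73 cJun antibody with Protein-A acceptor beads provided detection.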

For assay [6], the target named is 3',5'-cyclic-AMP phosphodiesterase 4B (Homo sapiens) (UniProt Q07343). Kind of assay: qHTS Assay for Inhibitors of PDE-IV (AID 607; active means well fitted activation curve with a large enough effect in the main read-out, with a control signal flat, not every such curve was filed as active; further: % of control where 0% means no effect). The note with it: HEK293 ACTOne CNG channel cells, membrane potential fluorescence; series mostly up to 22.9 µM. The gist of the method: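 HEK293 ACTOne cells with CNG channel (1000/well), endogenous PDE4; membrane potential dye, compounds up to 22.9 uM final. Fluorescence Ex 535/Em 590; RO 20-1724 (100 uM final) as reference.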
Sequence of 3',5'-cyclic-AMP phosphodiesterase 4B (Homo sapiens) (Q07343 whole entry, looked up): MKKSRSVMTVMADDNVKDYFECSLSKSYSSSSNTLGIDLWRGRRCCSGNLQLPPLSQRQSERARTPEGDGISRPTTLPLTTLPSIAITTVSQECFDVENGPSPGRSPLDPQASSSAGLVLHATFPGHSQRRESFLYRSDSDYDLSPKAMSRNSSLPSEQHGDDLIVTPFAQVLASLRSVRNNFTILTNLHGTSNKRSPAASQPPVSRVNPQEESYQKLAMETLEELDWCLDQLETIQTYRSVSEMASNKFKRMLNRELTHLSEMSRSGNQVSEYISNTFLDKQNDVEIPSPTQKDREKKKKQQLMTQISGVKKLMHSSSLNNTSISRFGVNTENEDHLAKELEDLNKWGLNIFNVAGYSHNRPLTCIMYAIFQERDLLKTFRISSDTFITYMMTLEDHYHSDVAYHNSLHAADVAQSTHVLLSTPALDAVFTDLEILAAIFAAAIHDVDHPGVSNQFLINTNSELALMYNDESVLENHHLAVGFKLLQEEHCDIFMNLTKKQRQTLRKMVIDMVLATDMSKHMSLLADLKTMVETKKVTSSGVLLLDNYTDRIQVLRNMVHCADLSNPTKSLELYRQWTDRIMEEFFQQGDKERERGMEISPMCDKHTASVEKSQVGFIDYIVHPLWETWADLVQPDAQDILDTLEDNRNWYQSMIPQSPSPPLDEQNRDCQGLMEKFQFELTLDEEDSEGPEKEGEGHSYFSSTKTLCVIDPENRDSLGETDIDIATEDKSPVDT

Assay [7] in a line: qHTS Assay for Identification of Small Molecule Agonists for Hypoxia Response Element Signaling Pathway (AID 914; active means well fitted activation curve with a large enough effect in the signal ratio, with a control signal flat, not every such curve was filed as active; the % refers to the signal ratio; further: potency means the concentration at half of the fitted maximal effect). To be noted: ME-180 HRE-bla reporter, beta-lactamase ratio, CoCl2, 17 h; activation: stronger effect = higher value. The method, boiled down:
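Reporter activity (beta-lactamase, CCF4 460nm/530nm ratio) in HRE-bla ME-180 cells is recorded after 17 h compound exposure with EC50 CoCl2 at 37 degrees Celsius. AC50 values come from titration data.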

Assay [8] can be described thus: qHTS Assay for Lipid Storage Modulators (AID 1519). To be noted: Drosophila S3 cells, BODIPY lipid droplet/cell ratio, laser cytometry, cells loaded with oleic acid. The method, boiled down:
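Cells seeded at 5,000 per well were treated with compounds over a concentration series and loaded with oleic acid (400 uM, as added). Lipid droplet fluorescence (488 nm excitation, 500-530 nm channel) was read by laser-scanning cytometry and normalized to 20 uM Triacsin C.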

The target in assay [9] is Dual specificity protein kinase CLK4 (Homo sapiens) (UniProt Q9HAZ1). Kind of assay: qHTS Assay for Inhibitors of CDC-like Kinase 4 (Kinase-Glo Assay) (AID 1770; active means well fitted curve in the direction sought with a large enough effect; an effect the other way counts as inactive or inconclusive; further: on the % scale 0 is the no-effect control and ±100 the full control effect; nearly all actives have a fitted effect of over 65% in size). The note with it: recombinant Clk4, Kinase-Glo ATP depletion luminescence; series mostly up to 66.7 µM. The gist of the method: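 Luminescent ATP-depletion read-out (Kinase-Glo) after 4.5 h room-temperature reaction of Clk4 (25 nM final) with RS peptide (100 uM) and ATP (1 uM), pH 7.5 Tris buffer with MgCl2 and DTT.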
Sequence of Dual specificity protein kinase CLK4 (Homo sapiens) (Q9HAZ1 whole entry, looked up): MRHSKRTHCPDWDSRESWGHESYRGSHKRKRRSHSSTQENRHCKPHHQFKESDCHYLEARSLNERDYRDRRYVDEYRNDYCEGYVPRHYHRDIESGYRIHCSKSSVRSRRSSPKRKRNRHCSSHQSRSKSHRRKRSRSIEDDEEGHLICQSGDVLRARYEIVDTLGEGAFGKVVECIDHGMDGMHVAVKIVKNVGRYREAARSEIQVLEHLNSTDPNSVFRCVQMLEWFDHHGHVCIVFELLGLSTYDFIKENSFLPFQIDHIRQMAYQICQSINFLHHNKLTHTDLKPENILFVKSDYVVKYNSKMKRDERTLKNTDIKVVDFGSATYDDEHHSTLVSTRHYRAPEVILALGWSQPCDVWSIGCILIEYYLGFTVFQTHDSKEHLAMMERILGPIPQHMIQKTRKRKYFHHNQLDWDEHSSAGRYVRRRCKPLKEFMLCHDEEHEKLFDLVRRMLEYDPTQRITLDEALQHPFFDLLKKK

The target is the same in assay [10]. Kind of assay: qHTS Assay for Inhibitors of CDC-like Kinase 4 (ADP-FP Assay) (AID 1795; active means well fitted curve in the direction sought with a large enough effect; an effect the other way counts as inactive or inconclusive;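 further: recombinant human CLK4 phosphorylating RS repeat peptide at 1 µM ATP; on the % scale 0 is the no-effect control and ±100 the full control effect; nearly all actives have a fitted effect of over 60% in size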). The note with it: Transcreener ADP fluorescence polarization; series mostly up to 50 µM. The gist of the method: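 Kinase activity was measured as ADP production using Transcreener orange tracer (4 nM) and ADP antibody (1 ug/mL) fluorescence polarization, with ADP calculated from a calibration curve. The 1 h reaction contained 6.25 nM Clk4, 1 uM ATP and 100 uM RS peptide at pH 7.5 with Mg2+.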

Assay [11] addresses Ubiquitin carboxyl-terminal hydrolase 1 (Homo sapiens) (UniProt O94782). The assay can be described thus: Inhibitors of USP1/UAF1: Pilot qHTS (AID 504865; active means well fitted curve in the direction sought with a large enough effect; an effect the other way counts as inactive or inconclusive; further: nearly all actives have a fitted effect of over 35% in size; further: potency means the concentration at half of the fitted maximal effect). To be noted: purified USP1/UAF1, Ub-rhodamine cleavage fluorescence; series mostly up to 54.9 µM. The gist of the method:
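Deubiquitinase activity followed as kinetic rhodamine fluorescence release from 150 nM Ub-Rho. 1 nM USP1/UAF1 with compound, after 15 min room-temperature preincubation, in HEPES pH 7.8 buffer containing TCEP, EDTA, BSA and Tween-20.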

Assay [12] in a line: AP1 Signaling Pathway (AID 357; active means well fitted curve in either direction with a large enough effect, not every such curve was filed as active; further: on the % scale 0 is the no-effect control and ±100 the full control effect). To be noted: ME-180 AP-1-bla reporter, EGF-induced, beta-lactamase ratio, 5 h; at 7.69 µM (top of the series) unless noted. The gist of the method: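 Read-out was the 460nm/530nm emission ratio (excitation 405nm) after CCF4 loading for 2.5 hours at room temperature. Cells carried an AP-1-driven beta-lactamase reporter, were stimulated with EC50 EGF plus compound for 5 hours, and AC50 values came from titrations.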

For assay [13], the target named is Cytochrome P450 1A2 (Homo sapiens) (UniProt P05177). Kind of assay: p450-cyp1a2 (AID 410). Further: potency means the concentration at half of the fitted maximal effect. The note with it: recombinant CYP1A2, luciferin-ME demethylation, luminescence; series mostly up to 57 µM. The method, boiled down: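 Luminescent demethylation readout: Luciferin-ME (100uM, equal to Km) turned over by 20nM CYP1A2 for 60 min at room temperature after NADPH regeneration addition, following 10 min compound preincubation. Normalization used 57 uM furafylline as full inhibition.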
Sequence of Cytochrome P450 1A2 (Homo sapiens) (P05177 whole entry, looked up): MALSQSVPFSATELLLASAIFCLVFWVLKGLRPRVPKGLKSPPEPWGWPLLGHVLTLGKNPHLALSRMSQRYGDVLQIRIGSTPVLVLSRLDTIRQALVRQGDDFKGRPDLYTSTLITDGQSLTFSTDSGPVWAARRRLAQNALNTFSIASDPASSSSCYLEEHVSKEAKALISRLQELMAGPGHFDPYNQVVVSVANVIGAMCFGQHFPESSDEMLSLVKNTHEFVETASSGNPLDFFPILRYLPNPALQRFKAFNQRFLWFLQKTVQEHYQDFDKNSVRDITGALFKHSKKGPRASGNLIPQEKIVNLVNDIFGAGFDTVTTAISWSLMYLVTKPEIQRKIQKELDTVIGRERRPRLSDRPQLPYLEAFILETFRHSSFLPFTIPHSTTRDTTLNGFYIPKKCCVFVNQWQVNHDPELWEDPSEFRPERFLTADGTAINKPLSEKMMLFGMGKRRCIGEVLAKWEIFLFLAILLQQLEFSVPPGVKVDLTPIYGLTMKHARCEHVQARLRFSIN

Assay [14] can be described thus: Stat Signaling Pathway (AID 446; active means well fitted curve in either direction with a large enough effect, not every such curve was filed as active;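 further: ME-180 cervical cancer cells given 40 pM IL-6 alongside compound; SIE-controlled beta-lactamase reporter measured as 460/530 nm FRET emission ratio; on the % scale 0 is the no-effect control and ±100 the full control effect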). To be noted: ME-180 (cervical carcinoma) SIE beta-lactamase reporter, IL-6 stimulated, 5 h; at 7.69 µM (top of the series) unless noted. The gist of the method:
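Normalization used AC90 stimulation (300 pM IL-6) and AC90 inhibition (125 nM pan-JAK inhibitor at 40 pM IL-6). The underlying signal is SIE-driven beta-lactamase in ME-180 cells after 5 h IL-6 exposure with compound.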

Assay [15] has as its target Cytochrome P450 3A4 (Homo sapiens) (UniProt P08684). The assay can be described thus: qHTS Assay for Activators of Cytochrome P450 3A4 (AID 885; active means well fitted curve in the direction sought with a large enough effect; an effect the other way counts as inactive or inconclusive; further: nearly all actives have a fitted effect of over 65% in size). The note with it: recombinant CYP3A4, Luciferin-PPXE luminescence, 60 min; series mostly up to 57.1 µM. The gist of the method: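 Human CYP3A4 dealkylates Luciferin-PPXE to luciferin, which luciferase detection converts to light. Substrate was at its KM (25uM), buffer 200mM KPO4, reaction 60 min at RT.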

Assay [16] has as its target Dual specificity protein kinase CLK4 (Homo sapiens) (UniProt Q9HAZ1). The assay can be described thus: qHTS Assay for Inhibitors of CDC-like Kinase 4 (ADP-Glo Assay) (AID 1771; active means well fitted curve in the direction sought with a large enough effect; an effect the other way counts as inactive or inconclusive; further: potency means the concentration at half of the fitted maximal effect; nearly all actives have a fitted effect of over 70% in size). The note with it: recombinant CLK4, ADP-Glo luminescence; series mostly up to 80 µM. The gist of the method: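 ADP production was read by ADP-Glo luminescence after residual ATP depletion, following 1 h room-temperature reaction of 25 nM Clk4, 1 uM ATP and 100 uM RS peptide with MgCl2, EGTA, DTT and Triton X-100.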

Where [17] appears, read: measured here: cell count channel max response.
Setting [18] is: measured here: lipid channel max response.

Sequence of Lysosomal acid glucosylceramidase (Homo sapiens) (P04062 whole entry, looked up): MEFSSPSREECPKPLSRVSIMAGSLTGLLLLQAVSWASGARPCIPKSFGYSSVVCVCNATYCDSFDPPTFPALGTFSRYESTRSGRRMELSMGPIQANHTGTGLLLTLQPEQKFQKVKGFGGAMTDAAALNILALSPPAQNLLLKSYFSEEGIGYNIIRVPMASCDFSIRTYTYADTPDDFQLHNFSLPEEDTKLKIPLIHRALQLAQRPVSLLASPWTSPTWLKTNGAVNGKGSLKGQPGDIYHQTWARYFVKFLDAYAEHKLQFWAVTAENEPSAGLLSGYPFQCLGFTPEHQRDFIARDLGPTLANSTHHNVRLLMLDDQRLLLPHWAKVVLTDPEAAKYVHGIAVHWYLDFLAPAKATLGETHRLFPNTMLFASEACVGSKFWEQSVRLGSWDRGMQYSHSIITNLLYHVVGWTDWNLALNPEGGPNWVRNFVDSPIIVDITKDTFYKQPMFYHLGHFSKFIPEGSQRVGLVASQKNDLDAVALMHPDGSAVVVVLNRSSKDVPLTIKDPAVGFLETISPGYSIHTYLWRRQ
Sequence of Ubiquitin carboxyl-terminal hydrolase 1 (Homo sapiens) (O94782 whole entry, looked up): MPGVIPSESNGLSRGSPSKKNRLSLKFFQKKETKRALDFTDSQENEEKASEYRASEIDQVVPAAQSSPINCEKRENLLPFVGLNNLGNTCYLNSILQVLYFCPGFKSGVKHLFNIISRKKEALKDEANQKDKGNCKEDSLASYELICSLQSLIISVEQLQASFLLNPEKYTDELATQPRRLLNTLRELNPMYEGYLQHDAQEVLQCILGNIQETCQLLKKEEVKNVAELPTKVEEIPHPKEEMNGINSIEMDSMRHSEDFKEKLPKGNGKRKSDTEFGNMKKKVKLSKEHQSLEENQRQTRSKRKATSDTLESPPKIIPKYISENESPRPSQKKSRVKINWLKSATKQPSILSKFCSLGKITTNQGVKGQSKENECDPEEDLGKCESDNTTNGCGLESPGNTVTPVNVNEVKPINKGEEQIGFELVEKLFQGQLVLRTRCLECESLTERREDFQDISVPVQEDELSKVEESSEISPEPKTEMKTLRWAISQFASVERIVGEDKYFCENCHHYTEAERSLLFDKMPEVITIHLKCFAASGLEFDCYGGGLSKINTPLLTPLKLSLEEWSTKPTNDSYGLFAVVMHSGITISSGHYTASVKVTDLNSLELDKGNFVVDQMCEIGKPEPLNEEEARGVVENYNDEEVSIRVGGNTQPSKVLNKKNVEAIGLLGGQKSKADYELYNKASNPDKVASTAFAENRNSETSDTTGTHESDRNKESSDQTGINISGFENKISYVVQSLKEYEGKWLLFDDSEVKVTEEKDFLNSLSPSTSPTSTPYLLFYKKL
Sequence of Cytochrome P450 3A4 (Homo sapiens) (P08684 whole entry, looked up): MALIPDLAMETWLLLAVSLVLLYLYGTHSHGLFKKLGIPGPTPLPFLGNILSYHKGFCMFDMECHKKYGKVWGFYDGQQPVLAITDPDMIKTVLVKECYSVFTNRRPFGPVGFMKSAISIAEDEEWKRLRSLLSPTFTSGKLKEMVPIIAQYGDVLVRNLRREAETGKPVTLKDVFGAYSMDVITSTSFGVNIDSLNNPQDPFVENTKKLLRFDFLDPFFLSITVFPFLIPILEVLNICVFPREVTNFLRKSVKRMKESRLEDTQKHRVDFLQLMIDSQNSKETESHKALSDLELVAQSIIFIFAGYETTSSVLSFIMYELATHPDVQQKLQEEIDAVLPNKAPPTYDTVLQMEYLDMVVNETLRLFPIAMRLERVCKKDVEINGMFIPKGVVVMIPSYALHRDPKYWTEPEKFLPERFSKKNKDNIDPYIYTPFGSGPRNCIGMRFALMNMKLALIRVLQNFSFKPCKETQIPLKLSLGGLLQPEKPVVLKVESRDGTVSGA

For the compound `CN1CCN(c2ncc3nc(-c4ccccc4)c(=O)n(C4CC4)c3n2)CC1`, the Potency is > 11.4 µM (inactive) in assay [1], > 9.22 µM (inactive) in assay [3], > 46 µM (inactive) in [4] and 3.98 µM (active) in assay [7]. The activity change, negative = inhibition was 30% (inactive) in assay [2] and 4.04% (inactive) in assay [8] (at 57.5 µM (top of the series)). The Potency result in assay [5], in assay [6], in assay [9], in assay [10] and in [11] was “inactive” each time. In addition, the values for the max response in assay [8] (setting [17]) and in [8] (setting [18]) were 24.3% and 27.3%, respectively.

`CN(C)CC/C=C1\c2ccccc2CSc2ccccc21`: the figures for the activity change, negative = inhibition in assay [12] and in [8] (at 25.7 µM (top of the series)) were 28.4% [at 17.2 µM] (inactive) and -6.7% (inactive), respectively. Also, the Potency result in assay [13], in assay [5], in assay [6] and in [11] was “inactive” each time. Also, in [14], the activity, negative = inhibition is -0.2% [at 17.2 µM] (inactive). Also, the Potency in assay [3] and in [4] was > 20.6 µM (inactive) each time. The max response in [8] (setting [17]) is -12.7%; in [8] (setting [18]), -19.8%.

With `COc1ncc2nc(-c3cccs3)c(=O)n(C)c2n1`, the Potency in assay [1] was > 11.4 µM (inactive); in assay [13], 2 µM (active); in [3], > 46 µM (inactive); in assay [4], > 46 µM (inactive); in assay [7] it was 2.51 µM (active). The activity change, negative = inhibition in assay [2] is 8.87% (inactive); in assay [8] (at 57.5 µM (top of the series)), 6% (inactive). The activity, negative = inhibition in assay [14] was 20.2% (inactive). For the same compound, the Potency entry in [5], in assay [6], in [15], in assay [10] and in assay [11] was “inactive” each time. For the same compound, the max response in [8] (setting [17]) came to 19.4%; in assay [8] (setting [18]) it was 24.1%.

In the case of `N#Cc1cccc(-c2ccc3ncnc(NCc4ccccc4)c3c2)c1`, the Potency in [1] is > 11.4 µM (inactive); in assay [13], 0.1 µM (active); in assay [3], > 46 µM (inactive); in assay [4], > 46 µM (inactive); in [16], 8.91 µM (active); in assay [11] it was 15.8 µM (active). The activity, negative = inhibition in [14] was -18.2% (inactive). The Potency entry in assay [5] and in [15] was “inactive” throughout. For the same compound, the activity change, negative = inhibition in assay [8] (at 57.5 µM (top of the series)) was -0.0166% (inactive). In addition, the values for the max response in [8] (setting [17]) and in assay [8] (setting [18]) were 4.36% and 2.9%, respectively.

Values taken from PubChem BioAssay (NCATS).
